Common to all, as to assay: log2 fold change, soluble protein after heating vs DMSO (PISA); higher = thermal stabilisation; K562 lysate, 10 uM; active = over 0.2 and 3.5 SD of the protein, either way, in both replicates (recomputed)
Compound in one test: CCCS(=O)(=O)Nc1ccc(F)c(C(=O)c2c[nH]c3ncc(-c4ccc(Cl)cc4)cc23)c1F [vemurafenib]
Summed up: (§1)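 K562 pellets were dounce-homogenised in PBS pH 7.4 containing 1 mM MgCl2, and the crude extract, at 1 mg/mL protein, was exposed to 10 μM compound for 30 min. Aliquots were heated for 3 min across 48°C-58°C, pooled, brought to 0.5% NP-40 at 4°C and spun at 21,000xg for 90 min, with the supernatant taken as soluble protein. TMTpro 16plex LC-MS/MS with equalised channel sums quantified that protein. Values are log-two fold changes in thermal stability relative to solvent controls, taken from duplicates.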

Compound in test [1]: CCCS(=O)(=O)Nc1ccc(F)c(C(=O)c2c[nH]c3ncc(Cl)cc23)c1F
Summed up: as §1

Compound in the next test: CCN(CCCOc1ccc2c(Nc3cc(CC(=O)Nc4cccc(F)c4)[nH]n3)ncnc2c1)CCOP(=O)(O)O [barasertib]
An outline of the steps:
as §1

Compound in test [2]: CC[C@@H]1C(=O)N(C)c2cnc(Nc3ccc(C(=O)NC4CCN(C)CC4)cc3OC)nc2N1C1CCCC1
Summed up:
as §1

Compound in the next test: CC[C@@H]1C(=O)N(C)c2cnc(Nc3ccc(C(=O)N[C@H]4CC[C@H](N5CCN(CC6CC6)CC5)CC4)cc3OC)nc2N1C(C)C [volasertib]
An outline of the steps: as §1

Compound in test [3]: CCn1cc(-c2ccnc3[nH]c(-c4cccc(CN(C)C)c4)cc23)c(-c2ccc(NC(=O)N(C)C)cc2)n1
An outline of the steps:
as §1

Compound in test [4]: CN1CCC(CNc2ccc3ncc(-c4cccc(OC(F)(F)F)c4)n3n2)CC1
Summed up:
as §1

Compound in another test: CN1CCN(CCOc2cc(OC3CCOCC3)c3c(Nc4c(Cl)ccc5c4OCO5)ncnc3c2)CC1 [saracatinib]
Summed up: as §1

Compound in a further test: CN1CCN(c2nc(C3=C(c4c[nH]c5ccccc45)C(=O)NC3=O)c3ccccc3n2)CC1 [sotrastaurin]
An outline of the steps: as §1

Compound in another test: CN1CC[C@H](c2c(O)cc(O)c3c(=O)cc(-c4ccccc4Cl)oc23)[C@H](O)C1 [alvocidib]
An outline of the steps:
as §1

Compound in test [5]: CNC(=O)C1=CC=CC=C1NC2=NC(=NC=C2Cl)NC3=C(C=C(C=C3)N4CCOCC4)OC
An outline of the steps: as §1

Compound in a further test: CNC(=O)c1ccc(Nc2ncc(C(F)(F)F)c(NCc3nccnc3N(C)S(C)(=O)=O)n2)cc1 [defactinib]
Summed up:
as §1

Compound in test [6]: CNc1nc(-c2ccc3c(N)n[nH]c3c2)cc(N2C[C@@H](C(=O)NC3CCCCC3)CC[C@H]2C)n1
An outline of the steps: as §1

Compound in another test: COC(=O)N[C@@H](C)CNc1nccc(-c2cn(C(C)C)nc2-c2cc(Cl)cc(NS(C)(=O)=O)c2F)n1 [encorafenib]
Summed up:
as §1

Compound in test [7]: COC(=O)[C@H](CCSC)NC(=O)C1=C(C=C(C=C1)NC[C@H](CS)N)C2=CC=CC=C2
Summed up: as §1

Compound in a further test: COc1cc(Nc2ncc3c(n2)-c2ccc(Cl)cc2C(c2c(F)cccc2OC)=NC3)ccc1C(=O)O [alisertib]
Summed up: as §1

Compound in test [8]: COc1cc2nc(-c3cc(F)ccc3O)nc(N[C@@H]3CNC[C@H]3C(C)(C)O)c2cc1OC
Summed up: as §1

Compound in a further test: COc1cc2ncnc(Nc3ccc(F)c(Cl)c3)c2cc1OCCCN1CCOCC1 [gefitinib]
An outline of the steps:
as §1

Compound in test [9]: CCn1c(C(=O)N(C2CC2)C2CC2)cc2c3c(ncn3C)c(Nc3cc(C)n(C)n3)nc21
Summed up:
as §1

Compound in the next test: CN1CCc2c(c3ccccc3n2Cc2ccc(C(=O)NO)cc2)C1 [Tubastatin A]
Summed up: as §1

The full data set covers some 8,800 targets. This sample favours those with a hit. About 0.5% of all pairs of compound and target were hits. Unmarked numbers belong to inactive results.

The values that follow come from the supplement of paper PMC10849652.

Chain of UniProt Q96SZ6 (Q96SZ6 whole entry, looked up): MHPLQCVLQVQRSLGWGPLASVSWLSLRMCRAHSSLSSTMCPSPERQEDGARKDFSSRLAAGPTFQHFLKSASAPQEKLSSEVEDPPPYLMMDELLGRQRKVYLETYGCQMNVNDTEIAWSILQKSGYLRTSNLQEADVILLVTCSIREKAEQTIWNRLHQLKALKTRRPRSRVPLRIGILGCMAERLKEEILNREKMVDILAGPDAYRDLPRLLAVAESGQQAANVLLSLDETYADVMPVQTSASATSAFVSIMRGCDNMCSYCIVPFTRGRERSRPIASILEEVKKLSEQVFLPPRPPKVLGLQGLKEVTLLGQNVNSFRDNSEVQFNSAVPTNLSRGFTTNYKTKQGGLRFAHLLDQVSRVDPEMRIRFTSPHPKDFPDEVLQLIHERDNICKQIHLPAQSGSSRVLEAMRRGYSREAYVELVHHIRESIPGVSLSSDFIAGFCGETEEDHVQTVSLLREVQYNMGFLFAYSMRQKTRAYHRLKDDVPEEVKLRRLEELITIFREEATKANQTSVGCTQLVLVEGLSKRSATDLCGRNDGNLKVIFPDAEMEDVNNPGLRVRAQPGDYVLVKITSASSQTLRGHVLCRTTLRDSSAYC
Chain of UniProt P0DMB2 (P0DMB2 whole entry, looked up): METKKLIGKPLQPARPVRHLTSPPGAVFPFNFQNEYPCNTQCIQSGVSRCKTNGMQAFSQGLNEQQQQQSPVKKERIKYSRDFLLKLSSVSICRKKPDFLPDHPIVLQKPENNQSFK
Chain of UniProt P49336 (P49336 whole entry, looked up): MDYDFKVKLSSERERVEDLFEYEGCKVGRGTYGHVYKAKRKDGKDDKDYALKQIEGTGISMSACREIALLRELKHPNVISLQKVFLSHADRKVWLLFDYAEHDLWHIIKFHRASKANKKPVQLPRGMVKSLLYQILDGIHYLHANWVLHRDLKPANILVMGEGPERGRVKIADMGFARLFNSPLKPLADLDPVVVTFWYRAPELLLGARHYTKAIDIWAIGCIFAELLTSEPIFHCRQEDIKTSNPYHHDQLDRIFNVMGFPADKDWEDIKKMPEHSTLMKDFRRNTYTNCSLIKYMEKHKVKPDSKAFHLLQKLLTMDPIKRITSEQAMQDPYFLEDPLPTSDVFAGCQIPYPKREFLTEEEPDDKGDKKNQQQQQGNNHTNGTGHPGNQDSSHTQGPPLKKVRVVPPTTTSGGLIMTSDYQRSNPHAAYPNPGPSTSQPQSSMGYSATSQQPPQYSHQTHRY
Chain of UniProt Q15059 (Q15059 whole entry, looked up): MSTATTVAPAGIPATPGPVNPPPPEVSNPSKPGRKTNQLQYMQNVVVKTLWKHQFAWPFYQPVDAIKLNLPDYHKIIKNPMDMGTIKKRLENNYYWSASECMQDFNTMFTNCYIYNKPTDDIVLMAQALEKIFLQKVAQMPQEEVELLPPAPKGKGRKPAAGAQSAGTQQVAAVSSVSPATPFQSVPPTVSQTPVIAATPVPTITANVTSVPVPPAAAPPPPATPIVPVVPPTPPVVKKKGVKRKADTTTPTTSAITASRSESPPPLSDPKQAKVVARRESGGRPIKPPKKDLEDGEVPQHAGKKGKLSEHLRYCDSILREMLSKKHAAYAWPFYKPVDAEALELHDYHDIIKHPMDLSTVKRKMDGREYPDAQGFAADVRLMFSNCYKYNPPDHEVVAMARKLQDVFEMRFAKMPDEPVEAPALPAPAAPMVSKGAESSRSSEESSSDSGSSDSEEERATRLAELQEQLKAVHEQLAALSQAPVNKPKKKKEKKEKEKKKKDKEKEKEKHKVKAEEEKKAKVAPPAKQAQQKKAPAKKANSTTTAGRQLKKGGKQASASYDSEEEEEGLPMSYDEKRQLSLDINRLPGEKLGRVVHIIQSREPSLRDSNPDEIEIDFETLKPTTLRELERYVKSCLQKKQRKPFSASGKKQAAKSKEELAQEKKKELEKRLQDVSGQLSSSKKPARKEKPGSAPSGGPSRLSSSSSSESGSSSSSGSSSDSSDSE
Chain of UniProt O43709 (O43709 whole entry, looked up): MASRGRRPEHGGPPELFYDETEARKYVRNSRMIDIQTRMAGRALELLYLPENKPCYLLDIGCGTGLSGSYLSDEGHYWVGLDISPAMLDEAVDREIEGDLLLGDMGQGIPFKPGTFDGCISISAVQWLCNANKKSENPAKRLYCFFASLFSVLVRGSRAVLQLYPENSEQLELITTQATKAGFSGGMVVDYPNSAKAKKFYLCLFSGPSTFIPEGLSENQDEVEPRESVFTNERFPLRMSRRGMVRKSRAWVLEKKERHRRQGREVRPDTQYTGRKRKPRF

For the target BRD3 (UniProt Q15059), the log2 fold change in the test with vemurafenib is -0.046; in test [1] it was 0.038; with barasertib it was -0.087; in [2], 0.451 (active); in the test with volasertib, 0.263; in [3], -0.143. Further, the log2 fold change in test [4] was 0.188; in the test with saracatinib it was 0.008; in the test with sotrastaurin, -0.082; with alvocidib, -0.059; in [5] it was 0.105; with defactinib, 0.017. Also, the log2 fold change in [6] was 0.09; in the test with encorafenib, -0.016; in test [7], 0.018; in the test with alisertib it was -0.003; in test [8], -0.015; with gefitinib it was -0.15.
As to BUD23 isoform 3 (UniProt O43709), the log2 fold change is 0.01 with vemurafenib; 0.017 in test [1]; 0.038 with barasertib; -0.006 in test [2]; -0.029 in the test with volasertib; -0.104 in [9]. The log2 fold change in test [3] was -0.341 (active); in [4] it was 0.193; in the test with saracatinib, 0.019; with sotrastaurin, 0.017; with alvocidib, -0.126; with Tubastatin A, 0.14. Besides, the log2 fold change in [5] was 0.026; with defactinib, -0.046; in test [6], -0.052; with encorafenib, -0.017; in test [7], 0.036; in the test with alisertib, 0.082. In addition, the log2 fold change in test [8] was 0.085; in the test with gefitinib it was 0.054.
Consider CDK8 (UniProt P49336), for which the log2 fold change with vemurafenib was 0.065; in test [1] it was 0.138; with barasertib it was 0.002; with volasertib, -0.083; in test [9] it was -0.011; in test [3] it was -0.134. Further, the log2 fold change in [4] was 0.045; with saracatinib, 0.109; with sotrastaurin, -0.001; with alvocidib, 0.384 (active); with Tubastatin A, -0.059; in test [5], -0.065. For the same target, the log2 fold change was -0.101 with defactinib; 0.083 in test [6]; -0.052 with alisertib; -0.047 in [8]; 0.07 with gefitinib.
For CDK5RAP1 (UniProt Q96SZ6), the log2 fold change in the test with vemurafenib is -0.03; in the test with barasertib, 0.025; in test [2] it was 0.059; in test [9], 0.035; in test [3], 0.023; in test [4] it was 0.026. Moreover, the log2 fold change with saracatinib is 0.026; in the test with sotrastaurin, -0.037; in the test with alvocidib, 0.019; with Tubastatin A, -0.023; in [5], -0.06; with defactinib it was 0.018. For the same target, the log2 fold change in [6] was -0.024; with encorafenib it was -0.057; in test [7], 0.029; in the test with alisertib, -0.003; with gefitinib, -0.007.
Take C8orf88 (UniProt P0DMB2): the log2 fold change is -0.053 with barasertib; 0.027 in [9]; 0.084 in test [3]; 0.011 in test [4]; 0.051 in the test with saracatinib; -0.015 with sotrastaurin. Also, the log2 fold change with alvocidib is 0.072; in the test with Tubastatin A, -0.064; in test [5], 0.07; in test [6] it was -0.015.
